System: Caenorhabditis elegans L1 (N2)
Experiment: survival and reproduction score of C. elegans L1 (0: 0-10 living worms, 1: 11-20, 2: 21-50, 3: >50, 4: overgrown) (score 0-4); higher = more worms, less nematicidal, active = 1 or less; extreme values may be limits of the assay
Settings: 60 µM; 6 days; temperature: 20 °C
Procedure, shortened: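 After compound was pinned to 60 µM final (0.6% v/v DMSO) into wells with roughly 20 synchronized C. elegans N2 L1s and E. coli HB101 in liquid NGM, the sealed 96-well plates were shaken at 200 rpm for 6 days at 20 °C. Under a dissection microscope, survival and reproduction were graded ordinally by living worms per well. A grade of 0 stood for 0–10 worms and 4 for overgrown, starved wells; two biological replicates were averaged.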

For `Cc1cc(C)c(NC(=O)CSc2nnc(-c3ccc(Br)cc3)o2)c(C)c1`, which “survival and reproduction score” value is on record?
Its value is 4 (inactive).

`CCOc1ccccc1-c1nc(-c2ccc(Br)cc2)no1` was tested. Which “survival and reproduction score” value did it give?
The value was 3 (inactive).

Which “survival and reproduction score” value does the source give for `Brc1ccc(CSc2nnc(-c3ccncc3)o2)cc1` here?
The value was 4 (inactive).

How did the “survival and reproduction score” value turn out when `COc1cccc(-c2noc(-c3cccc(F)c3)n2)c1` was run?
The value was 4 (inactive).

`Brc1ccc(-c2noc(-c3ccc4c(c3)OCO4)n2)cc1` was tested. Which “survival and reproduction score” value did it give?
The value was 4 (inactive).

For `O=C(CSc1nnc(-c2ccc(Br)cc2)o1)NC1CCCCC1`, which “survival and reproduction score” value is on record?
The value was 4 (inactive).

Which “survival and reproduction score” value does the source give for `CC(C)(C)c1ccc(OCc2nc(-c3ccccc3)no2)cc1` here?
The value was 4 (inactive).

With `O=C(NCCc1ccccc1)c1ccccc1-c1nc(-c2ccccc2Cl)no1` as the compound, how does the “survival and reproduction score” value read?
The value was 4 (inactive).

Which “survival and reproduction score” value does the source give for `Brc1ccc(OCc2nc(-c3cccnc3)no2)cc1` here?
The value was 4 (inactive).

With `O=C(CSc1nnc(-c2ccc(Br)cc2)o1)NC1CCCC1` as the compound, how does the “survival and reproduction score” value read?
Its value is 4 (inactive).

For `Clc1cc(Br)ccc1OCc1nc(-c2ccncc2)no1`, which “survival and reproduction score” value is on record?
Its value is 4 (inactive).

How did the “survival and reproduction score” value turn out when `Cc1ccccc1-c1noc(CSc2nc3ccccc3[nH]2)n1` was run?
The value was 4 (inactive).

How did the “survival and reproduction score” value turn out when `O=C(CSc1nnc(-c2ccccc2Cl)o1)c1ccc2c(c1)CCCC2` was run?
The value was 4 (inactive).

Which “survival and reproduction score” value does the source give for `Fc1ccc(-c2nc(-c3ccc(Br)cc3)no2)cc1` here?
The value was 3 (inactive).

Which “survival and reproduction score” value does the source give for `COc1nc(-c2ccc(Cl)cc2)ccc1-c1noc(-c2ccncc2)n1` here?
Its value is 4 (inactive).

How did the “survival and reproduction score” value turn out when `O=C(CSc1nnc(-c2cccc3ccccc23)o1)c1ccc(F)cc1` was run?
The value was 4 (inactive).

How did the “survival and reproduction score” value turn out when `Cc1cccc(-c2nc(-c3ccc(Br)cc3)no2)c1` was run?
Its value is 0 (active).

With `COc1ccc(-c2noc(CSc3nc(C)cc(C)n3)n2)cc1` as the compound, how does the “survival and reproduction score” value read?
Its value is 4 (inactive).

Which “survival and reproduction score” value does the source give for `Cn1c(SCc2nnc(-c3ccccc3)o2)nnc1-c1ccco1` here?
The value was 4 (inactive).

Reference: the supplement of paper PMC11219838
